Laboratory results as given in PMC7862700, “An all-to-all approach to the identification of sequence-specific readers for epigenetic DNA modifications on cytosine”.

What was measured:
Assay in all cases: DAPPL (digital affinity profiling via proximity ligation, sequencing); 10 mM Tris-HCl pH 7.5, 50 mM NaCl, 1 mM DTT, 4% glycerol, room temperature, 30 min; GST-TFs on glutathione beads, 16-mer random dsDNA library, 0.1% formaldehyde crosslink after washing; high values mean tight binding
Details in all cases: protein: recombinant; tags: N-terminal GST; dsDNA, one strand shown
FLI1 = molecular target: T1, FLI1 (Homo sapiens, UniProt Q01543 1-452)
T1 sequence: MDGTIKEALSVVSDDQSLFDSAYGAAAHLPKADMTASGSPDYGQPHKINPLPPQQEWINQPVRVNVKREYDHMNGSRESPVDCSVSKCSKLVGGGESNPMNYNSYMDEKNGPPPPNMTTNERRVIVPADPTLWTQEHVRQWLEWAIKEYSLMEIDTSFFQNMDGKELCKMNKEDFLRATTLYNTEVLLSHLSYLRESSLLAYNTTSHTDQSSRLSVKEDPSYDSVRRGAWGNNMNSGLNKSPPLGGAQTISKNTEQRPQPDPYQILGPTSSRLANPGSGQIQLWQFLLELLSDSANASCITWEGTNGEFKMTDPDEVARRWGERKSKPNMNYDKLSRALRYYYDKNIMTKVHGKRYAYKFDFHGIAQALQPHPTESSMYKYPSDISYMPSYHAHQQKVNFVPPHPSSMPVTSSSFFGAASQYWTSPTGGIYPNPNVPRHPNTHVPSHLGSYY
How it was run: (§1)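 Human transcription factors carrying a GST fusion were produced in yeast, bound to glutathione beads, tagged with DNA barcodes and pooled together with a tag-only sample. Each pool was held with 200 nmole of a random double-stranded 16-mer DNA library in Tris/NaCl/DTT/glycerol buffer for 30 min at room temperature, then washed, crosslinked in 0.1% formaldehyde, proximity-ligated with BsaI/T4 ligase (1 h, 37 °C), PCR-amplified and sequenced on an Illumina NextSeq500. Binding signal is the read frequency of each hexamer for a given factor divided by its frequency in the tag-only sample.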

ELK1 = molecular target: T2, ELK1 (Homo sapiens, UniProt P19419 1-428)
T2 sequence: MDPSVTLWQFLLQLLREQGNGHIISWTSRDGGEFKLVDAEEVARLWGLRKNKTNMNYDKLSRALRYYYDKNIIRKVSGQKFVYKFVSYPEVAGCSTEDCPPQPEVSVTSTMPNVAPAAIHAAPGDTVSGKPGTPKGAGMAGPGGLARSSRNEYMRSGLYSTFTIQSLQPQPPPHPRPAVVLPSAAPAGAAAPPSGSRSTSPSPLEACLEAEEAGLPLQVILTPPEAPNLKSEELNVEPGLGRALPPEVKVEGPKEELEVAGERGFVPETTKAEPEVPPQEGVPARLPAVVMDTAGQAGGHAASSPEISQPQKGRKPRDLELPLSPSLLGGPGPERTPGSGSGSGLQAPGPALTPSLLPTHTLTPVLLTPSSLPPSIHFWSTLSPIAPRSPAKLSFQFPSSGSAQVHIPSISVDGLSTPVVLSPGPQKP
How it was run: as §1

GABPA = molecular target: T3, GABPA (Homo sapiens, UniProt Q06546 1-454)
T3 sequence: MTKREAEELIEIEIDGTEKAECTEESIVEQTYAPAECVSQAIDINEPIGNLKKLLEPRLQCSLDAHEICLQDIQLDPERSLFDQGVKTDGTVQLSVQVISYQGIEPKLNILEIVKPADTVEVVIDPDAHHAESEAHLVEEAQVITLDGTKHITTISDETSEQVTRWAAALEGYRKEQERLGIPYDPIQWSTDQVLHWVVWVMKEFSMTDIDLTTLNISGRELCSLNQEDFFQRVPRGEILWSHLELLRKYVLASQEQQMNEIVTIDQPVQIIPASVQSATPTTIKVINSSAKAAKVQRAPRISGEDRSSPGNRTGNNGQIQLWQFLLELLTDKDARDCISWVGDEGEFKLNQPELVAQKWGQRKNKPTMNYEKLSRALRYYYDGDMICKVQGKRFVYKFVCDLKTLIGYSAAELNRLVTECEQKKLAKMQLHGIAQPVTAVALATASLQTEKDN
How it was run: as §1

ERG = molecular target: T4, ERG (Homo sapiens, UniProt P11308 1-479)
T4 sequence: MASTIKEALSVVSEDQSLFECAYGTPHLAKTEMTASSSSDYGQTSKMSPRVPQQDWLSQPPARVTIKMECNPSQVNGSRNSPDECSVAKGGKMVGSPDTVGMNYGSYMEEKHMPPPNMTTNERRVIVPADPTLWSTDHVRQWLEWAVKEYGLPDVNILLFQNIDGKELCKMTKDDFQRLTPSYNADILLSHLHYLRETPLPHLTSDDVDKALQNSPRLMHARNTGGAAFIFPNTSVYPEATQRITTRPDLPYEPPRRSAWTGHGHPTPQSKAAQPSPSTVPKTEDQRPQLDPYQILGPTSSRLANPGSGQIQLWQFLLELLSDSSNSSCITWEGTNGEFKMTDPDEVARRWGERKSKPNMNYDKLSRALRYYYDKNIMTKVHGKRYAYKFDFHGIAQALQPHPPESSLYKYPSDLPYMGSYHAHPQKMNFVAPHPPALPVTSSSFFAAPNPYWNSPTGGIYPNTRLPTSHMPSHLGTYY
How it was run: as §1

ELF1 = ELF1 (Homo sapiens, UniProt P32519 1-619)
Chain of ELF1 (P32519 whole entry): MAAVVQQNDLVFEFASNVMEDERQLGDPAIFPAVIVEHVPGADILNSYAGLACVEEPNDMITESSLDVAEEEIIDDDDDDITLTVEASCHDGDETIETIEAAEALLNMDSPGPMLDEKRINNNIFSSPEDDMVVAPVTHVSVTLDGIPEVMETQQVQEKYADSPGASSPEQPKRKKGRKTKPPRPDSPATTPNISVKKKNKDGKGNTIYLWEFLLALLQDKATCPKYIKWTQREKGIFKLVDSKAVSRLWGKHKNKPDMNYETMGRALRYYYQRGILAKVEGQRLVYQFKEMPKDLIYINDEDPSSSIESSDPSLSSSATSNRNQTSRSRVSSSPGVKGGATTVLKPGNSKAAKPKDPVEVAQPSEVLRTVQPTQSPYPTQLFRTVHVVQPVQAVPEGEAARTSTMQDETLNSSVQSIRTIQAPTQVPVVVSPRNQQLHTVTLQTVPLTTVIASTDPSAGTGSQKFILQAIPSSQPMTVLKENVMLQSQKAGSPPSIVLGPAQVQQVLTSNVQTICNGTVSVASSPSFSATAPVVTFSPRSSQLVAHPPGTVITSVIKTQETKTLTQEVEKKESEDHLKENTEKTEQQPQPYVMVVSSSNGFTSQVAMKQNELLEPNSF
How it was run: as §1

SPI1 = SPI1 (Homo sapiens, UniProt P17947 1-270)
How it was run: as §1

SPIB = SPIB (Homo sapiens, UniProt Q01892 1-262)
Chain of SPIB (Q01892 whole entry): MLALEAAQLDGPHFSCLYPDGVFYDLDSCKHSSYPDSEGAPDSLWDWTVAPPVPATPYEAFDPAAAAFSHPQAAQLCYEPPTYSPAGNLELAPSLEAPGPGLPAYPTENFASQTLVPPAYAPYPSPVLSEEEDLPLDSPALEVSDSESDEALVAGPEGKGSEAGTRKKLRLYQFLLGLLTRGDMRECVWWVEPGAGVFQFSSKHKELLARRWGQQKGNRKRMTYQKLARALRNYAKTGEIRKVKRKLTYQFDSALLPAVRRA
How it was run: as §1

ELK3 = molecular target: T5, ELK3 (Homo sapiens, UniProt P41970 1-407)
T5 sequence: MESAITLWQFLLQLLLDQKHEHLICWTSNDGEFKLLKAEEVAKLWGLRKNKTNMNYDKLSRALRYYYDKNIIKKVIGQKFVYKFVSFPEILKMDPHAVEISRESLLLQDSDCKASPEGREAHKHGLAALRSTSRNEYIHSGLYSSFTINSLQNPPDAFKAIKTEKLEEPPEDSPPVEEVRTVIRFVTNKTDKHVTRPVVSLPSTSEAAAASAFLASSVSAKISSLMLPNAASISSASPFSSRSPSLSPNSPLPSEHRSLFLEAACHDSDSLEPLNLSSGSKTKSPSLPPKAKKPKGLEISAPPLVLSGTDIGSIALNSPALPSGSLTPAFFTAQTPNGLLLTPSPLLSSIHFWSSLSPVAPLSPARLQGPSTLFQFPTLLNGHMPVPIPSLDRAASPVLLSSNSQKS
How it was run: as §1

FEV = molecular target: T6, FEV (Homo sapiens, UniProt Q99581 1-238)
T6 sequence: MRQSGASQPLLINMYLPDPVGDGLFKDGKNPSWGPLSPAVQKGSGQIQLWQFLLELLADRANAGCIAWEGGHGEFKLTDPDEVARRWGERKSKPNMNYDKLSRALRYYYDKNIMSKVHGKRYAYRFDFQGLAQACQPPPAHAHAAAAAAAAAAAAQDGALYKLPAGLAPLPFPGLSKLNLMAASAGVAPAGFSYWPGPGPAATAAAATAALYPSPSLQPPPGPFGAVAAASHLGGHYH
How it was run: as §1

ETV5 = ETV5 (Homo sapiens, UniProt P41161 1-510)
Chain of ETV5 (P41161 whole entry): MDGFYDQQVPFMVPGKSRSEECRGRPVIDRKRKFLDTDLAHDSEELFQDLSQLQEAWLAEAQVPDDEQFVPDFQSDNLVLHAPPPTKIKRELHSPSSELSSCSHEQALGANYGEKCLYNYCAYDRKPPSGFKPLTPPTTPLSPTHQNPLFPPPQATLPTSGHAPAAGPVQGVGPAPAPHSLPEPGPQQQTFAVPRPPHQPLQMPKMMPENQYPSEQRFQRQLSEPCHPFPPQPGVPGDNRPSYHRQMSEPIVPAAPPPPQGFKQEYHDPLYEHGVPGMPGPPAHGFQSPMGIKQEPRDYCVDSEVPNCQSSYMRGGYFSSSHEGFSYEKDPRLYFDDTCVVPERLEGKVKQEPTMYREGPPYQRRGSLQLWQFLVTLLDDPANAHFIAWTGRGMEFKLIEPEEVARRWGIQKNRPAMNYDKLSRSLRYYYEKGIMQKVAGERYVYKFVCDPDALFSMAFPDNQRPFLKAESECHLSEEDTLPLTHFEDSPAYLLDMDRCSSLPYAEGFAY
How it was run: as §1

SPIC = molecular target: T7, SPIC (Homo sapiens, UniProt Q8N5J4 1-248)
T7 sequence: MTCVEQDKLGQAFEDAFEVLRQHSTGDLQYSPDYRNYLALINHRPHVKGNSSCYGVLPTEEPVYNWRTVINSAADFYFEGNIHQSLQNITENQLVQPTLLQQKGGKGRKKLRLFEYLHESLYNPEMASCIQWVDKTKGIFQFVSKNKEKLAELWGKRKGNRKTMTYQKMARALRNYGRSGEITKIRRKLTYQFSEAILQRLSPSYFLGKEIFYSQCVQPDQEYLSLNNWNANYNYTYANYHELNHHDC
How it was run: as §1

ELF4 = ELF4 (Homo sapiens, UniProt Q99607 1-663)
Chain of ELF4 (Q99607 whole entry): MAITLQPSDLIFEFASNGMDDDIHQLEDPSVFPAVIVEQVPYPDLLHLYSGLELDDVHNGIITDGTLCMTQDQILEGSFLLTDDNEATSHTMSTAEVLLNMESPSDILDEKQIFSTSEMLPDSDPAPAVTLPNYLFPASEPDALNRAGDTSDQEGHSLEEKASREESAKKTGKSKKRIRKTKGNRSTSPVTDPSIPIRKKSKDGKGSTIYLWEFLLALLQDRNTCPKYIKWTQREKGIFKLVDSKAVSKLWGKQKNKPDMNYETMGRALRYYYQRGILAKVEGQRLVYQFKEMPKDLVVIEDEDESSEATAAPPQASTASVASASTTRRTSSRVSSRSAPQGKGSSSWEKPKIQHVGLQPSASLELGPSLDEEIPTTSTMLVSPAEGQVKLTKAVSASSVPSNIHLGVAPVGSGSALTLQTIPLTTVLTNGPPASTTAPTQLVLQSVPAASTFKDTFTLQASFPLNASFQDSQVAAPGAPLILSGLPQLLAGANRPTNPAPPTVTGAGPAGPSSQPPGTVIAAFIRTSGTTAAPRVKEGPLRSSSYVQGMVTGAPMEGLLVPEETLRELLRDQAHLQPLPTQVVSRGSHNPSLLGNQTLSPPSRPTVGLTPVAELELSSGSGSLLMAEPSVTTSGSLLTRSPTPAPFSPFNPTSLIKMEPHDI
How it was run: as §1

ELK4 = molecular target: T8, ELK4 (Homo sapiens, UniProt P28324-2 1-405)
T8 sequence: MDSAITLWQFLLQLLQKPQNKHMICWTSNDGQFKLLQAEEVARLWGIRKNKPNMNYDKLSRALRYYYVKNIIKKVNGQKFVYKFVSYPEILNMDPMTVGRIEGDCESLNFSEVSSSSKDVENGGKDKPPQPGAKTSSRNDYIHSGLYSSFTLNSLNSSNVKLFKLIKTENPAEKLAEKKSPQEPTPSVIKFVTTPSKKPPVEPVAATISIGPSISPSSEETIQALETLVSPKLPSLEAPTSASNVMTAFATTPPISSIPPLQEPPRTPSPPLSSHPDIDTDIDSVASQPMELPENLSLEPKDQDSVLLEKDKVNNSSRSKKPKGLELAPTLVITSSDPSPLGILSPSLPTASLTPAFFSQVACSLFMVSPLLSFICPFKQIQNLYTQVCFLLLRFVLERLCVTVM
How it was run: as §1

ETV2 = molecular target: T9, ETV2 (Homo sapiens, UniProt O00321 1-342)
T9 sequence: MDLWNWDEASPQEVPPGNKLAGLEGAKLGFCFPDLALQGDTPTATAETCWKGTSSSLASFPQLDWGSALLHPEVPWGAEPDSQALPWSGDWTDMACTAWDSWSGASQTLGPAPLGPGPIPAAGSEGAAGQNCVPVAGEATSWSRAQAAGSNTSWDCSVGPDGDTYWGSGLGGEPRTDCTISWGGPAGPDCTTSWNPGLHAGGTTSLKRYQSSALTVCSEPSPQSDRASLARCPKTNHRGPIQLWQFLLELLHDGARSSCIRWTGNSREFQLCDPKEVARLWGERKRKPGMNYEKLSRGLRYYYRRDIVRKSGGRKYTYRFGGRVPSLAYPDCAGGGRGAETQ
How it was run: as §1

ELF3 = molecular target: T10, ELF3 (Homo sapiens, UniProt P78545 1-371)
T10 sequence: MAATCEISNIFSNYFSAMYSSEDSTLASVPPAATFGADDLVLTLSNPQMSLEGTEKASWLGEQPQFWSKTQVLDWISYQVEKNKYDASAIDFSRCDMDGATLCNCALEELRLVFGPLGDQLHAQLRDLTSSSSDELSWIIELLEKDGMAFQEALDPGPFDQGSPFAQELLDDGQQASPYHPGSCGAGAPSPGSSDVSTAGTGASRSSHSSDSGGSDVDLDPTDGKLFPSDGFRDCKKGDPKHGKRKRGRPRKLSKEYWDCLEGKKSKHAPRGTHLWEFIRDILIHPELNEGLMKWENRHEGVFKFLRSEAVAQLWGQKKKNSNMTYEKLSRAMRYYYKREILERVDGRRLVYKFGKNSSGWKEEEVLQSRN
How it was run: as §1

ETV1 = ETV1 (Homo sapiens, UniProt P50549 1-477)
Chain of ETV1 (P50549 whole entry): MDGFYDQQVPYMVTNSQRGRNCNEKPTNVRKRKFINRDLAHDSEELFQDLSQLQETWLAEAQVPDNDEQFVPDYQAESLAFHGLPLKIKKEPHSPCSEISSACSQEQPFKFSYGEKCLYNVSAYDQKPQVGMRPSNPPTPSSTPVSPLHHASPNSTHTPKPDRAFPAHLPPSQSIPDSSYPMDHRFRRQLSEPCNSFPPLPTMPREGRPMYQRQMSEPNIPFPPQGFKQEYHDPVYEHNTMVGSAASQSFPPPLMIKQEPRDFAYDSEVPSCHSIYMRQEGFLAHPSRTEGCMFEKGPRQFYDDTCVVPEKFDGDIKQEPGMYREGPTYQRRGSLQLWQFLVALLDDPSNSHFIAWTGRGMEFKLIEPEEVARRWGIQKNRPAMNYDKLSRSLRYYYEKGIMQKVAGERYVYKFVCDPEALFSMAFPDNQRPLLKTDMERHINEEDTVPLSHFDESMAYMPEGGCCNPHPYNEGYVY
How it was run: as §1

EHF = molecular target: T11, EHF (Homo sapiens, UniProt Q9NZC4 1-300)
T11 sequence: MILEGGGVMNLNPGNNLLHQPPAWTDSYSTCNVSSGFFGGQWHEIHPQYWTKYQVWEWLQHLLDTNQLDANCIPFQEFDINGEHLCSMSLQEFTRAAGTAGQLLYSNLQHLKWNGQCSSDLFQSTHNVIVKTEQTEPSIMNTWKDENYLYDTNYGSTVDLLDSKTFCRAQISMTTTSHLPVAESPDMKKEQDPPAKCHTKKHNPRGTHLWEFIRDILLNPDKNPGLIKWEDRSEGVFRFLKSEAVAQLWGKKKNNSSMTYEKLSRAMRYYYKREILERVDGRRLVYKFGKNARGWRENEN
How it was run: as §1

For CAATCA, the binding signal (FLI1) was 1.11 fold enrichment (6-mer frequency, TF over GST control), the binding signal (ELK1) was 1.11 fold enrichment (6-mer frequency, TF over GST control) and the binding signal (GABPA) was 1.24 fold enrichment (6-mer frequency, TF over GST control). For the same sequence, the binding signal (ERG) was 1.14 fold enrichment (6-mer frequency, TF over GST control), the binding signal (ELF1) was 1.19 fold enrichment (6-mer frequency, TF over GST control) and the binding signal (SPI1) was 1.08 fold enrichment (6-mer frequency, TF over GST control). For the same sequence, the binding signal (SPIB) was 1.1 fold enrichment (6-mer frequency, TF over GST control), the binding signal (ELK3) was 1.05 fold enrichment (6-mer frequency, TF over GST control) and the binding signal (FEV) was 1.11 fold enrichment (6-mer frequency, TF over GST control). For the same sequence, the binding signal (ETV5) was 1.15 fold enrichment (6-mer frequency, TF over GST control), the binding signal (SPIC) was 1.19 fold enrichment (6-mer frequency, TF over GST control) and the binding signal (ELF4) was 1.16 fold enrichment (6-mer frequency, TF over GST control). For the same sequence, the binding signal (ELK4) was 1.04 fold enrichment (6-mer frequency, TF over GST control), the binding signal (ETV2) was 1.15 fold enrichment (6-mer frequency, TF over GST control) and the binding signal (ELF3) was 1.12 fold enrichment (6-mer frequency, TF over GST control). The binding signal (ETV1) was 1.13 fold enrichment (6-mer frequency, TF over GST control).
For CACCTC, the binding signal (FLI1) was 1.12 fold enrichment (6-mer frequency, TF over GST control), the binding signal (ELK1) was 1.15 fold enrichment (6-mer frequency, TF over GST control) and the binding signal (GABPA) was 1.2 fold enrichment (6-mer frequency, TF over GST control). The binding signal (ERG) was 1.17 fold enrichment (6-mer frequency, TF over GST control), the binding signal (ELF1) was 1.2 fold enrichment (6-mer frequency, TF over GST control) and the binding signal (EHF) was 1.27 fold enrichment (6-mer frequency, TF over GST control). The binding signal (SPIB) was 1.1 fold enrichment (6-mer frequency, TF over GST control), the binding signal (ELK3) was 1.09 fold enrichment (6-mer frequency, TF over GST control) and the binding signal (FEV) was 1.11 fold enrichment (6-mer frequency, TF over GST control). The binding signal (ETV5) was 1.13 fold enrichment (6-mer frequency, TF over GST control), the binding signal (SPIC) was 1.22 fold enrichment (6-mer frequency, TF over GST control) and the binding signal (ELF4) was 1.23 fold enrichment (6-mer frequency, TF over GST control). The binding signal (ELK4) was 1.14 fold enrichment (6-mer frequency, TF over GST control), the binding signal (ETV2) was 1.2 fold enrichment (6-mer frequency, TF over GST control) and the binding signal (ELF3) was 1.1 fold enrichment (6-mer frequency, TF over GST control). The binding signal (ETV1) was 1.19 fold enrichment (6-mer frequency, TF over GST control).
